OTUD3 inh: blocks human OTUD3 ubiquitin-rhodamine cleavage; purified OTUD3, Ub-rhodamine fluorescence, 2 h; inhibition, % at 25 µM; 47,000 compounds, 0.7% hits; AID 1645858; Q5T2D3
Target sequence (Q5T2D3 whole entry, looked up): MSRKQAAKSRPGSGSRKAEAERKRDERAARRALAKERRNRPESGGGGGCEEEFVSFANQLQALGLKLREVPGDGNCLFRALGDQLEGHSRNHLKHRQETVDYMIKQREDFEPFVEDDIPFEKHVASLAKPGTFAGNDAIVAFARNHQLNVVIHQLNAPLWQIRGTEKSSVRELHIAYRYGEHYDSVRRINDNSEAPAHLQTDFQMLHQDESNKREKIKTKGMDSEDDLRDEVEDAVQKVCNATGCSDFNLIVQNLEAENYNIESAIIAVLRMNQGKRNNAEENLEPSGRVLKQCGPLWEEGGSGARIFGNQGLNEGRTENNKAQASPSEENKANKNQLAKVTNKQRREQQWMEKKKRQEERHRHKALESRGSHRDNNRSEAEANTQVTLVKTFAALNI
USP28 inh: human USP28 deubiquitinase inhibition. 47,000 compounds, 3% hits. purified USP28, Ub-rhodamine cleavage fluorescence, 30 min. Q96RU2. inhibition, % at 25 µM
USP17 inh: human USP17-like deubiquitinase inhibition | A8MUK1 | purified USP17, Ub-rhodamine cleavage fluorescence, 3 h | inhibition, % at 50 µM | 47,000 compounds, 6.5% hits
USP30 block: inhibitors of human USP30 deubiquitinase | purified USP30, Ub-rhodamine cleavage fluorescence | inhibition, % at 25 µM | 47,000 compounds, 5.3% hits | AID 1645860
Starred values were filed as active, the others as inactive; / = not tested or not shown. Rows were chosen to be rich in hits. Some 12% of all compounds tested hit in one or more screens of this group. Cut-off read from the data, not from the text of the source: active = inhibition above about 30%; inactive = the rest.

SMILES	OTUD3 inh	USP28 inh	USP17 inh	USP30 block
O=C(COc1ccc2ccccc2c1)Nc1cccc2ccccc12	8.1	19.4	64.8*	46.3*
O=C(c1ccc(-c2ccccc2)cc1)c1nc(N2CCOCC2)c2c3c(sc2n1)CCCC3	-5.1	-18.8	-16.6	-14.7
O=C1COc2ccc(C(=O)NCc3ccc4c(c3)OCO4)cc2N1	-1.4	9.0	-5.8	0.3
O=C(Nc1ccc(N2CCN(C3CCCC3)C2=O)nc1)c1ccncc1	-48.4	-63.1	-53.1	-171.4
O=C(Nc1cccc(F)c1)c1nnc(C2CCCN(C(=O)C3CC3)C2)s1 (stereo not drawn)	10.2	10.8	2.8	15.3
O=C(c1cc(-c2ccc(Cl)cc2)n[nH]1)N1CCN(C(=O)c2ccco2)CC1	7.0	2.9	70.0*	10.3
Cc1noc(C)c1S(=O)(=O)N1CCc2nc(-c3ccccc3)ncc2C1	-4.9	-4.6	-22.1	-47.4
O=C(COC(=O)c1cccc([N+](=O)[O-])c1)Nc1cccc(Oc2ccccc2)c1	6.5	20.1	8.8	32.4*
O=C(O)C1CCC1C(=O)N1CCN(c2ccc(C(F)(F)F)cn2)CC1 (stereo not drawn)	7.3	8.0	11.3	3.0
O=c1c2cnc(N3CCCCC3)nc2ccn1CCc1ccccc1	21.6	18.4	85.1*	28.0
O=C(Cc1ccccc1F)N1CCC(c2[nH]nc3nccnc23)CC1	-1.3	-1.8	-9.2	5.6
CC1Oc2ccc(NC(=O)c3cc(F)ccc3F)cc2NC1=O (stereo not drawn)	-28.5	-17.6	-20.6	-111.9
CCN1CCN(c2ccc(C(=O)OC)cc2NC(=O)c2sc3cc(Cl)ccc3c2Cl)CC1	13.9	13.4	12.2	47.6*
Cc1cc(C)cc(N(CC(=O)NCc2ccc3c(c2)OCO3)C(=O)c2ccc3c(c2)OCCO3)c1	13.5	18.6	23.9	35.7*
CC(=O)Nc1cccc(C(=O)Nc2ccc(N3CCCC3=O)cc2)c1	17.2	21.8	12.6	25.0
COc1cc(Cl)ccc1Nc1ncc(C(=O)Nc2cc(OC)c(OC)c(OC)c2)c2ccccc12	6.2	-1.1	93.8*	-3.9
O=S(=O)(c1ccccc1)N1CCC2(CC1)NCCN=C2NCc1cc(F)cc(F)c1	16.0	16.7	10.3	33.2*
CCCc1nc2c(c(=O)n1CC(=O)NCC1CCCO1)CCN(Cc1ccccc1)C2 (stereo not drawn)	10.6	-0.4	0.4	-10.3
Oc1cc(OCc2cccc(C(F)(F)F)c2)ccc1-c1ccn[nH]1	15.3	81.2*	42.2*	13.2
COc1ccc(NC(=O)C2CC(=O)Nc3c(-c4ccc(Cl)cc4)cnn32)c(OC)c1 (stereo not drawn)	0.3	-6.3	60.2*	-1.1
Nc1c(-c2nc(-c3ccccc3)cs2)nnn1-c1ccccc1	6.3	/	7.6	/
COc1cccc(N2C(=O)N(CC(=O)NCc3ccc(Cl)cc3)c3ccccc3S2(=O)=O)c1	10.8	5.4	78.5*	43.4*
O=C(NCCc1c[nH]c2ccc(F)cc12)C(=O)Nc1cccc2ncccc12	-7.1	-8.6	44.9*	-7.0
COc1ccc(-n2nnc(C(=O)N3CCN(c4ccccc4Cl)CC3)n2)cc1	24.5	32.6*	23.1	33.4*
CC(=O)c1ccc(NC(=O)CSc2nc(-c3ccccc3)nc3c2COC(C)(C)C3)cc1	30.5*	4.5	21.2	17.8
SMILES	OTUD3 inh	USP28 inh	USP17 inh	USP30 block
CC(=O)Nc1ccc(NC(=O)c2ccc(N3C(=O)N4CCc5c([nH]c6ccccc56)[C@@]4(C)C3=O)cc2)cc1	-20.4	30.6*	0.4	-59.3
CCC(=O)c1cn(CC(=O)NCCOc2ccc(Cl)cc2)c2ccccc12	-13.2	-17.6	-2.5	-6.6
CCCCCn1c(SCC(=O)CC(=O)OCC)nc2cc(C(=O)NCc3ccco3)ccc2c1=O	-5.6	-26.6	34.2*	-100.7
COc1ccccc1NC(=O)COc1cc(C)nc(-c2ccc(C)cc2)n1	20.3	19.5	56.2*	62.0*
CC1Cc2ccccc2N1Cc1cc[nH]c(=O)c1 (stereo not drawn)	-62.9	-84.6	-33.7	-310.8
COc1cccc(Cn2nc(C(=O)O)c3ccccc3c2=O)c1	-2.9	38.3*	-11.8	2.5
CCOC(=O)c1ccc(NC(=O)Cn2c(=O)n(CC(=O)NCCc3ccc(OC)c(OC)c3)c(=O)c3sccc32)cc1	20.8	21.4	24.8	66.2*
O=C(CSc1nc(-c2ccccc2)c2ccccc2n1)NCCc1ccccc1	22.0	29.4	31.4*	17.6
O=C(Nc1ccc(Cn2cnc(-c3nc(-c4ccccc4)no3)c2)cc1)c1ccccc1F	9.0	23.0	/	31.5*
COc1ccc2c(c1)[nH]c1c(N3CCSCC3)ncnc12	0.0	-4.4	-5.3	-0.1

High-throughput results as filed in PubChem BioAssay.
